Screens as filed in PubChem BioAssay.
Rows were chosen to be rich in hits. Some 8% of all compounds tested hit in one or more screens of this group.
KB-V1 MDR tox: kills drug-selected multidrug resistant KB-V1 cells | Potency, µM (top dose mostly 46.1 µM), most hits filed as cytotoxic | AID 1347076 | actives 3.4% (n = 400,000) | KB-V1 MDR cells viability, CellTiter-Glo, 72 h; further: nearly all actives have a fitted effect of over 60% in size
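Potencies derive from concentration-effect curves fitted to normalized luminescence (CellTiter-Glo) of KB-V1 cells treated for 72 h at 37 degrees C in phenol-red-free DMEM containing 10% FBS.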
HT1080NT lethal: kills 2HG-producing HT-1080-NT fibrosarcoma cells; HT-1080-NT fibrosarcoma viability, CellTiter-Glo ATP luminescence, 48 h; Potency, µM (titrated, usually from 46.1 µM), usual class: cytotoxic; actives 1.6% (n = 360,000); AID 686970;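 further: NT is the 2HG producing partner of a matched IDH1 knockdown line; nearly all actives have a fitted effect of over 55% in size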
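Read-out is CellTiter-Glo luminescence after 10 minutes at room temperature, following 48 hours' compound treatment of HT-1080-NT cells (750 cells/well, RPMI, 5% FBS, 37 degrees C).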
HT1080 IDH1KD tx: kills HT-1080 cells with IDH1 knockdown. actives 2% (n = 360,000). Potency, µM (series often up to 46.1 µM), most hits filed as cytotoxic. HT-1080 IDH1 knockdown viability, ATP luminescence, 48 h
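Luminescent ATP read-out (CellTiter-Glo, 10 min at room temperature) after 48 h compound exposure at 37 °C gave viability of IDH1-knockdown HT-1080 cells. Activity was normalised to DMSO and cell-free wells, then fitted as concentration-response curves.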
KB-3-1 cytotox: kills parental KB-3-1 adenocarcinoma cells | KB-3-1 viability, CellTiter-Glo ATP luminescence, 72 h | Potency, µM (top dose mostly 46.1 µM), usual class: cytotoxic | actives 1.4% (n = 400,000) | AID 1347075; further: nearly all actives have a fitted effect of over 60% in size
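Parental KB-3-1 viability, qHTS format: 72 h compound exposure, 37 °C; CellTiter-Glo; media-only wells and DMSO plates as controls; concentration-effect fits on corrected data.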
SW480 rereplic: inducers of DNA re-replication in SW480 colon cancer cells. Potency, µM (titrated, usually from 46.1 µM), hits mostly activators. SW480 DNA re-replication, Hoechst DNA content imaging, 48 h. actives 1.8% (n = 340,000); further: nearly all actives have a fitted effect of over 55% in size
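Per well, 250 cells were exposed to pinned compound for 48 hr. Nuclear DNA was visualised with Hoechst (40 min, 37 C) and total object intensity recorded by fluorescence scanning.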
MCF10A rereplic: induces DNA re-replication in MCF 10a normal breast cells; MCF 10A DNA re-replication, Hoechst nuclear intensity, 48 h; Potency, µM (series often up to 46.1 µM), hits mostly activators; actives 2.9% (n = 350,000); further: nearly all actives have a fitted effect of over 50% in size
Hits are given with their value; - = inactive; ? = inconclusive; . = no result shown; [ ] = dose if it differs, or a comment. The call rests on the fitted dose curve; in most records, active means well fitted curve in the direction sought with a large enough effect; inconclusive means small, poorly fitted or top-dose-only effect, or another doubt; inactive means no such curve, though single readings can be large; an effect the other way counts as inactive or inconclusive.

SMILES	KB-V1 MDR tox	HT1080NT lethal	HT1080 IDH1KD tx	KB-3-1 cytotox	SW480 rereplic	MCF10A rereplic
CCOC(=O)CNC(=O)CN1CCCN(S(=O)(=O)c2ccc(Br)s2)CC1	-	-	-	-	-	-
COC(=O)CSc1nnc(-c2ccccn2)n1Cc1ccco1	-	-	-	-	-	-
O=C(CN1CCCC1)N/N=C/c1c(O)ccc2ccccc12	-	?	16µM	?	-	?
c1ccc2ncccc2c1	-	-	-	?	-	-
CN(C(=O)/C(N=Nc1cccc(C(F)(F)F)c1)=C(\O)C(F)(F)F)c1ccccc1	?	11µM	?	-	-	?
Cc1cccc(OCCNC(=O)c2ccc(Cl)c(S(=O)(=O)NCc3cccnc3)c2)c1	?	?	?	1.46µM	?	5.8µM
O=C(NC(c1ccc(Cl)cc1)c1c(O)ccc2ccccc12)c1ccccc1 (configuration not stated)	20.6µM	?	?	?	?	?
O=[N+]([O-])c1ccc(Sc2ccccn2)nc1	?	-	-	-	-	-
Cc1c(-n2c(SCC(C)C)nc3ccccc3c2=O)c(=O)n(-c2ccccc2)n1C	?	-	-	-	-	-
O=C(c1c(F)cccc1F)N(Cc1cccs1)C1CCCC1	-	-	-	-	-	-
CC1(C)Cc2c(c(N3CCOCC3)nc3sc(C#N)c(N)c23)CS1	-	-	-	-	-	-
CCOC(=O)C1CCCN(C(=O)Cc2ccc(OC)c(OC)c2)C1 (configuration not stated)	-	-	-	-	-	-
Cc1ccc2sc(N(CCN(C)C)C(=O)c3ccc4ccccc4c3)nc2c1C	-	-	-	?	?	-
COc1ccc(C(=O)C2CCCN(Cc3cccn3-c3nccs3)C2)cc1OC (configuration not stated)	-	?	?	-	-	-
COc1cccc(/C=N/Nc2nnc(C)n2N)c1O	-	?	21µM	-	?	-
CC(C)N(c1ccccc1)c1ccc(NC(=S)NCCN(C)C)cc1	-	16.4µM	20.6µM	?	?	?
COc1cccc(CNS(=O)(=O)c2ccc3[nH]c4c(c3c2)CCCCC4)c1	20.6µM	.	.	20.6µM	.	.
CCNc1ccc(C(=O)OCC)cc1NC(=O)c1cccc(N(C)C)c1	?	1.8µM	?	?	-	-
Cc1ccc(Nc2c(-c3ccccn3)nc3cc(C)ccn23)cc1	?	5.8µM	5.8µM	?	-	?
COc1ccccc1N/C(N)=N/c1nc(C)cc(C)n1	-	-	-	-	-	?
O=C(Cc1ccccc1)N/N=C\c1ccc(Br)o1	-	-	-	?	-	-
CC(C)c1ccc(C2NC(=O)NC3=C2CCc2ccccc23)cc1 (configuration not stated)	18µM	-	-	15µM	-	?
COc1ccc(C(=O)NNC(=O)c2cccc(S(=O)(=O)N3CCOCC3)c2)cc1	?	-	-	-	-	-
N#C/C(=N\Nc1ccc(Cl)cc1)C(=O)c1ccccc1	-	2.6µM	?	?	-	23µM
O=C(NCc1ccc(Cl)cc1Cl)C1CCN(S(=O)(=O)c2ccc3c(c2)OCCCO3)CC1	3.26µM	-	-	?	-	-
SMILES	KB-V1 MDR tox	HT1080NT lethal	HT1080 IDH1KD tx	KB-3-1 cytotox	SW480 rereplic	MCF10A rereplic
N#Cc1ccc(CN2CCN(C(=O)c3cccc(S(=O)(=O)N4CCCCCC4)c3)CC2)cc1	.	-	-	.	-	-
C[C@H](NC(=O)c1nc[nH]c1C(=O)NC(c1ccccc1)c1ccccc1)C(=O)OC(C)(C)C	8.2µM	?	?	?	-	-
CCC1(C)CC(=O)c2c(ccc3oc(C(=O)NCc4ccccc4)c(C)c23)O1 (configuration not stated)	-	.	.	-	.	.
NC(=O)C1CCN(C(=O)C(Cc2ccccc2)NC(=O)c2ccccc2)CC1 (configuration not stated)	-	-[9.24 µM]	-	-	20.6µM	-
O=c1[nH]c(NNC(=S)NCc2ccccc2)nc2c1C1(CCCCC1)Cc1ccccc1-2	-	-	-	-	-	12µM
COc1ccc(C(=O)NCc2ccc3[nH]c(C)cc3c2)cc1OC	-	-	-	-	-	4.61µM
Cc1ccccc1NC(=O)c1cccc(NC(=O)c2ccco2)c1	-	-	-	-	-	-
O=S(=O)(c1ccc(Oc2ccc(Cl)cc2)c(S(=O)(=O)N2CCCCC2)c1)N1CCCCC1	3.26µM	-	-	-	-	-
Cc1ccnc(NC(=O)CCC(=O)N(CC(=O)NC2CCCCC2)Cc2ccccc2)c1	-	-	-	-	-	-
COc1ccc(C(NC(=O)c2ccco2)c2ccc(OC)c(OC)c2)cc1 (configuration not stated)	-	-	-	-	-	-
CC(=NNC(=S)Nc1cccc(Cl)c1)c1ccccn1	?	18.4µM	?	?	?	?
CC(C)COC(=O)c1ccc2c(c1O)C(=O)c1ccccc1C2=O	15µM	-	-	-	?	?
CCCCn1c(NCc2ccccc2NS(=O)(=O)c2ccc(C)cc2)nc2ccccc21	?	-	-	-	-	-
Cc1cc2occ(CC(=O)N(C)CC(=O)Nc3ccccc3Br)c2cc1C	?	-	-	-	-	-
CC1CCN(S(=O)(=O)c2ccc(C(=O)Nc3ccccc3-c3nc4ccccc4[nH]3)cc2)CC1	16µM	-	-	?	-	-
CCC(C)Nc1nc(N)c([N+](=O)[O-])c(Nc2ccccc2OC)n1 (configuration not stated)	?	?	21µM	-	-	?
CCOC(=O)c1cn(-c2ccccc2)nc1-c1ccncc1	18.4µM	-	-	?	-	-
CCCCOc1ccc(-c2cn3ccccc3n2)cc1[N+](=O)[O-]	?	-	?	-	-	12µM
O=C(Nc1ccccc1N1CCCC1)c1ccc(Cl)c(S(=O)(=O)N2CCOCC2)c1	15µM	-	-	-	-	?
Cc1c(CC(=O)N2CCCCC2)c(=O)oc2c(C)c(O)ccc12	-	.	.	-	.	.
COc1ccc(CN(C)C[C@H]2OCCCC[C@@H](C)Oc3ccc(NC(=O)c4ccccc4)cc3C(=O)N([C@H](C)CO)C[C@@H]2C)cc1	-	-	-	-	.	.
COc1ccc(NC(=O)C2CCCN(c3ncnc4onc(-c5ccc(F)cc5)c34)C2)cc1 (configuration not stated)	-	-	-	-	-	-
COc1ccc(C)cc1Nc1n[n+](-c2ccccc2)c(-c2c(OC)ccc3ccccc23)s1	?	?	?	18µM	-[9.22 µM]	?
